# Active and inactive are the calls of the source.
# What was measured:
# [1] = E. coli DRC41 culture turbidity changes, primary screen, E. coli filamentation inducer project, strain DRC41, OD650, 48 h (AID 1152);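 further: E. coli MC1000 strain DRC41 lacking acrAB efflux pump and sulA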; settings: E. coli DRC41 (acrAB sulA), higher = more signal, called active from +8 up or from −8 down
# [2] = small-molecule binders of probe aLefty1, primary screen, biochemical, small-molecule microarray, 635/667 nm fluorescence (AID 1153); settings: higher = more signal;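 further: score merges spot fluorescence with signal-to-noise ratio from the scanned slide images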
# [3] = PSAC antagonists in infected red cells, primary screen, cell-based, P. falciparum Indochina, OD700, 1 h (AID 1154); settings: P. falciparum Indochina infected RBC osmotic lysis, higher = more signal, called active from +8 up or from −8 down
# [4] = PSAC antagonists in infected red cells, primary screen, cell-based, P. falciparum Indochina, OD700, 2 h (AID 1155);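 further: lysis reports solute entry through the parasite surface anion channel PSAC; channel blockers reduce lysis of infected cells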; settings: P. falciparum Indochina infected erythrocytes, osmotic lysis OD700; higher = more signal, called active from +8 up or from −8 down
# [5] = osmotic lysis modulators in infected erythrocytes, primary screen, PSAC antagonist project, cell-based, P. falciparum Indochina, OD700, 3 h (AID 1156); settings: higher = more signal, called active from +8 up or from −8 down
# [6] = PSAC antagonists in infected red cells, primary screen, cell-based, P. falciparum Indochina, OD700, 18 h (AID 1157); settings: P. falciparum Indochina infected erythrocytes, osmotic lysis OD700, 18 h; higher = more signal, called active from +8 up or from −8 down
# [7] = modulators of S6 phosphorylation in cells, primary screen, cell-based, A549, cytoblot, luminescence, serum-stimulated (AID 1158); settings: A549 phospho-S6 cytoblot, 5 h, higher = more signal;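 further: serum-stimulated A549 lung adenocarcinoma cells; signal is phosphorylated S6 detected by cytoblot immunostaining with HRP secondary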
# [8] = target: NADPH oxidase 2 (Homo sapiens) (UniProt P04839); assay: NOX2-dependent H2O2 signal modulators, primary screen, NOX inhibitor project, cell-based, HEK293-NOX2, PMA-stimulated, Amplex Red fluorescence (AID 1159); settings: 45 min, higher = more signal, called active from +8 up or from −8 down; further: test concentration not given here
# [9] = target: NADPH oxidase 4 (Homo sapiens) (UniProt Q9NPH5); assay: NOX4-dependent H2O2 signal modulators, primary screen, NOX inhibitor project, cell-based, HEK293-NOX4, tetracycline-induced, Amplex Red fluorescence (AID 1160); settings: 45 min, higher = more signal, called active from +8 up or from −8 down
# [10] = target: NADPH oxidase 5 (Homo sapiens) (UniProt Q96PH1); assay: NOX5-dependent H2O2 signal modulators, primary screen, NOX inhibitor project, cell-based, HEK293-NOX5, Amplex Red fluorescence (AID 1161); settings: HEK293-NOX5, ionomycin, 45 min, higher = more signal
# [11] = A549 cell viability effects, profiling panel, calcein-AM fluorescence, 48 h, basal (AID 1162); settings: higher = more signal; further: test concentration not given here
# [12] = adipocyte viability effects, profiling panel, cell-based, 3T3-L1 adipocytes, calcein-AM fluorescence, 48 h, basal (AID 1163); settings: 3T3-L1 adipocytes viability, higher = more signal; further: test concentration not given here
# [13] = HepG2 cell viability effects, profiling panel, calcein-AM fluorescence, 48 h, basal (AID 1164); settings: higher = more signal; further: test concentration not given here
# [14] = MM1S cell viability effects, profiling panel, calcein-AM fluorescence, 48 h, basal (AID 1165); settings: higher = more signal;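 further: viability of MM1S multiple myeloma cells under basal unstimulated conditions; test concentration not given here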
# [15] = basal RPMI8226 viability, no added stimulus, profiling panel, cell-based, calcein-AM fluorescence, 48 h, PK04 Diversity Set (AID 1166); settings: RPMI8226 myeloma viability, higher = more signal;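 further: cells grown under basal conditions without added stimulus; test concentration not given here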
# [16] = basal HepG2 mitochondrial membrane potential changes, profiling panel, cell-based, JC-1 fluorescence, 24 h, 100 nL compound (AID 1167); settings: higher = more signal; further: test concentration not given here
# [17] = basal 3T3-L1 adipocyte mitochondrial potential changes, profiling panel, cell-based, JC-1 fluorescence, 3T3-L1 adipocytes, 24 h, 100 nL compound (AID 1168); settings: JC-1 mitochondrial fluorescence, higher = more signal, called active from +8 up or from −8 down; further: test concentration not given here
# [18] = basal RPMI8226 mitochondrial membrane potential changes, profiling panel, cell-based, JC-1 fluorescence, 24 h, 100 nL compound (AID 1169); settings: RPMI8226 myeloma, JC-1 mitochondrial potential fluorescence, higher = more signal; further: test concentration not given here
# [19] = basal MM1S mitochondrial membrane potential changes, profiling panel, cell-based, JC-1 fluorescence, 24 h, 100 nL compound (AID 1170); settings: higher = more signal; further: test concentration not given here
# [20] = A549 lung cancer cell viability effects, profiling panel, resazurin fluorescence, 24 h, PK04 Diversity Set (AID 1171); settings: higher = more signal, called active from +8 up or from −8 down; further: test concentration not given here
# Sequence of NADPH oxidase 5 (Homo sapiens) (Q96PH1 whole entry, looked up): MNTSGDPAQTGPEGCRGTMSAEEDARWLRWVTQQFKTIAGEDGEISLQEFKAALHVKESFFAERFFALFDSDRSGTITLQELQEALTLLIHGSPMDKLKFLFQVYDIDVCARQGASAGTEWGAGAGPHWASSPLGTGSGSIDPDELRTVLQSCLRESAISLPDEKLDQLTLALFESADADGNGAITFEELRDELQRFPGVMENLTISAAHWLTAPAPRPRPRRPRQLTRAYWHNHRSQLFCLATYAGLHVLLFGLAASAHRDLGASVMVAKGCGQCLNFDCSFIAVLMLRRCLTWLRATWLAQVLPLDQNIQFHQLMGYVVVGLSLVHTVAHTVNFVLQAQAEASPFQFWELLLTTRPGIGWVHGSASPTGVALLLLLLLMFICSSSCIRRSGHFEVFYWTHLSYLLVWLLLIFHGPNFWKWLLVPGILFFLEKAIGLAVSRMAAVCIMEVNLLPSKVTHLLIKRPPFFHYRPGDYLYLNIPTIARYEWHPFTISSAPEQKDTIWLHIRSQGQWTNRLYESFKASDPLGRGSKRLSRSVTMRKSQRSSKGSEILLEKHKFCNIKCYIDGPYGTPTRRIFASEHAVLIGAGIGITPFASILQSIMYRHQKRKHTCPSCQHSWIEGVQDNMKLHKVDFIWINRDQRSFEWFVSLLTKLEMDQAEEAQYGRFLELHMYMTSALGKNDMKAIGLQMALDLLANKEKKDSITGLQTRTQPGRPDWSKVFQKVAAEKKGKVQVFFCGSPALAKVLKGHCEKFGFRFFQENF
# Sequence of NADPH oxidase 4 (Homo sapiens) (Q9NPH5 whole entry, looked up): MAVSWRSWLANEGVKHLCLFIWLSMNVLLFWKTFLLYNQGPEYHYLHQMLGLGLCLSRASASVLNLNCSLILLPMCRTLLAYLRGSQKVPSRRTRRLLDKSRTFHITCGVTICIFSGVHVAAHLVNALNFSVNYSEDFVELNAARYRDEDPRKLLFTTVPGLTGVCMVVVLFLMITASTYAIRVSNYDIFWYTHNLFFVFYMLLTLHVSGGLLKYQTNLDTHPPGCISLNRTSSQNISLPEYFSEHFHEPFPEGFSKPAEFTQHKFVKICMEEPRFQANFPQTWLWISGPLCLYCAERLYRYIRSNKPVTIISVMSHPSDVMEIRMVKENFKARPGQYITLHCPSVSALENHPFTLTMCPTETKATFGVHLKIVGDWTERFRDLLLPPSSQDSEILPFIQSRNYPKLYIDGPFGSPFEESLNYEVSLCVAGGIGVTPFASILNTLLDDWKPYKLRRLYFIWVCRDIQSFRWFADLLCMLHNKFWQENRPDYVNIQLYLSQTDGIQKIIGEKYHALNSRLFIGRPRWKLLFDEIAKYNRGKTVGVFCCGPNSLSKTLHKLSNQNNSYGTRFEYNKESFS
# Sequence of NADPH oxidase 2 (Homo sapiens) (P04839 whole entry, looked up): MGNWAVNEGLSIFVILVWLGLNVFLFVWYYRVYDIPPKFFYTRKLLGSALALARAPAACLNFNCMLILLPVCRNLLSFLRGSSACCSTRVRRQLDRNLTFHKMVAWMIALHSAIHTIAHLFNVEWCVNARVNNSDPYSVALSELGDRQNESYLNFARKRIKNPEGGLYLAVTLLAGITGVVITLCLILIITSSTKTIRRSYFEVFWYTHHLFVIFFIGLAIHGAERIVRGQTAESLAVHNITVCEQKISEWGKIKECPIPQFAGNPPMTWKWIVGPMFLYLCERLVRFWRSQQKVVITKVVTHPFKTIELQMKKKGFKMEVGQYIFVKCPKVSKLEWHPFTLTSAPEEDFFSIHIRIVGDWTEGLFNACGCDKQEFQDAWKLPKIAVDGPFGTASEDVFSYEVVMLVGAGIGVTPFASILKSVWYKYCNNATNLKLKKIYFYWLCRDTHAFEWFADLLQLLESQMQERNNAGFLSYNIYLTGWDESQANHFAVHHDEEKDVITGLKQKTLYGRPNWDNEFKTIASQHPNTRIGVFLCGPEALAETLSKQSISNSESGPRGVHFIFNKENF
Structure (SMILES),z-score [1],composite z-score [2],z-score [3],z-score [4],z-score [5],z-score [6],z-score [7],z-score [8],z-score [9],z-score [10],z-score [11],z-score [12],z-score [13],z-score [14],z-score [15],z-score [16],z-score [17],z-score [18],z-score [19],z-score [20]
NC(=O)[C@H]1[C@@H]2C(=O)O[C@@H](c3ccccc3)[C@@H](c3ccccc3)N2[C@@H](c2ccc(OCCO)cc2)[C@]12C(=O)Nc1ccc(C#CCCO)cc12,-0.628 (inactive),0.0753,6.95 (inactive),1.05 (inactive),-1.02 (inactive),0.466 (inactive),-0.671,2.03 (inactive),1.03 (inactive),1.13,0.0067,0.272,0.456,0.227,0.167,-0.202,-0.383 (inactive),-0.398,-1.18,-0.0196 (inactive)
COC(=O)C1=CC(CCCO)=CC(c2ccc(CN3CCCC3)cc2)N(Cc2cccc(OC(F)(F)F)c2)C=C1C(=O)OC (stereo not given),-0.418 (inactive),0.241,0.119 (inactive),-0.984 (inactive),0.456 (inactive),-2.27 (inactive),1.38,0.439 (inactive),-0.351 (inactive),0.628,0.589,-0.0684,1.34,1.04,-0.413,3.57,0.395 (inactive),0.121,0.593,-1.16 (inactive)
C=C(COC)/C(=C/C[C@H](OC(=O)c1ccncc1)c1ccccc1OCCO)c1cc(C(=O)OC)ccc1OC,-0.604 (inactive),0.307,14 (active),2.43 (inactive),2.72 (inactive),0.773 (inactive),0.0976,-1.21 (inactive),0.0788 (inactive),-1.62,-0.0954,0.0589,-0.0472,-3.34,-1.58,1.94,-0.658 (inactive),-0.596,-0.159,0.315 (inactive)
COC(=O)c1c(CC[C@@H](CO)NC(=O)N[C@@H](C)Cn2cc(-c3ccccn3)nn2)oc(C(C)=O)c1C(=O)OC,-0.476 (inactive),-0.106,1.71 (inactive),-1.15 (inactive),0.613 (inactive),-1.08 (inactive),0.42,-3.95 (inactive),-2.23 (inactive),-3.06,-0.495,0.526,-0.239,0.226,-0.858,-0.182,-0.857 (inactive),-0.181,-0.0849,-1.38 (inactive)
C=CC[C@@H](OC(=O)Nc1ccc(SC)cc1)c1ccc(O)c(F)c1,0.959 (inactive),-0.0573,24.1 (active),6.56 (inactive),1.9 (inactive),1.04 (inactive),0.42,-5.77 (inactive),-2.85 (inactive),-3.25,1.12,-0.475,-0.889,-2.14,-1.75,-2.43,4.4 (inactive),-0.343,-1.04,-0.68 (inactive)
NCCCCCNC(=O)[C@@H]1C[C@@H]2C(=O)N[C@@H](CCCCN)C(=O)N2[C@@H]1c1ccc(O)cc1,-0.175 (inactive),0.739,3.95 (inactive),1.74 (inactive),-2.34 (inactive),0.937 (inactive),-0.912,1.5 (inactive),1.85 (inactive),1.48,-0.0858,-0.426,0.131,-0.29,-0.0496,-0.573,1.56 (inactive),-0.457,-1.14,0.0497 (inactive)
CN(C)CCCCCCNC(=O)[C@@H]1C[C@@H]2C(=O)N3CCC[C@H]3C(=O)N2[C@@H]1c1cccc(OCCO)c1,-0.305 (inactive),0.0231,3.6 (inactive),0.456 (inactive),0.77 (inactive),0.448 (inactive),-0.701,1.03 (inactive),-0.884 (inactive),0.837,-0.84,-0.314,-0.679,-0.592,-0.156,-1.06,0.444 (inactive),0.605,0.784,-0.954 (inactive)
O=C1OCCC=C[C@H]2OC34C=CCN(c5ccc6ccccc6c5)C(=O)[C@H]3N(CCCO)C(=O)[C@@H]4C12 (stereo not given in full),0.181 (inactive),-0.291,0.204 (inactive),-0.568 (inactive),0.676 (inactive),-1.27 (inactive),0.684,0.755 (inactive),-0.644 (inactive),0.741,0.167,1.41,-0.16,0.441,-0.556,-0.458,0.241 (inactive),-0.0315,-0.89,-0.391 (inactive)
CC(C)[Si]1(C(C)C)OCc2cc(C3CC3)nc(-c3ccc(Oc4ccccc4)cc3)c21,-0.367 (inactive),-0.284,2.58 (inactive),1.8 (inactive),0.508 (inactive),1.29 (inactive),-0.389,1.11 (inactive),0.344 (inactive),0.322,1.25,0.676,0.468,-0.795,-1.94,-2.33,0.138 (inactive),-0.989,0.196,2.94 (inactive)
CCCCCCCCCC(O)C1C=CC2C(=O)N(c3ccccc3)C(=O)C2N1Nc1cc(OC)c(OC)c(OC)c1 (stereo not given),-3.95 (inactive),0.448,7.78 (inactive),1.84 (inactive),-0.372 (inactive),-0.449 (inactive),1.05,-2.86 (inactive),-4.13 (inactive),-2.67,-1.07,0.614,-0.777,-3.83,-4.07,-0.0684,0.783 (inactive),-0.994,-1.21,-1.58 (inactive)
COc1ccc([Si](C)(C)[C@@H]2[C@@H](CCO)O[C@]3(C(=O)N(Cc4ccccc4)c4ccc(N5CCOC5=O)cc43)[C@H]2C)cc1,0.519 (inactive),0.042,3.02 (inactive),-0.0856 (inactive),0.796 (inactive),-1.09 (inactive),2.12,-0.245 (inactive),0.699 (inactive),-1.07,-1.39,1.67,-1.26,-2.34,-3.44,-0.309,0.168 (inactive),-0.947,-0.756,-1.94 (inactive)
CCCCCN1CC=CC23O[C@@H]4C=CCCOC(=O)C4[C@H]2C(=O)N(CCCCCCO)[C@@H]3C1=O (stereo not given in full),0.457 (inactive),-0.324,1.07 (inactive),0.705 (inactive),1.01 (inactive),0.407 (inactive),1.59,1.27 (inactive),-0.0418 (inactive),2.08,-0.182,-0.131,0.28,0.762,0.494,0.306,0.737 (inactive),0.548,-0.823,0.229 (inactive)
CN(C)C(=O)[C@]1(Cc2ccccc2CN=[N+]=[N-])N=C(c2ccc(OCCCO)cc2)O[C@@H]1c1ccccc1,-0.532 (inactive),0.457,27.1 (active),22.9 (active),1.76 (inactive),0.96 (inactive),1.87,-4 (inactive),-2.05 (inactive),-1.94,-2.01,0.894,-1.65,-3.16,-4.37,-0.117,-0.58 (inactive),-1.33,-1.37,0.721 (inactive)
[N-]=[N+]=Nc1ccccc1[C@H]1OC(c2ccc(OCCCO)cc2)=N[C@@]1(Cc1ccccc1)C(=O)NCCN1CCOCC1,0.378 (inactive),0.31,33.5 (active),30.9 (active),2.73 (inactive),8.84 (active),0.138,-1 (inactive),0.585 (inactive),1.57,-0.449,0.91,-1.21,-2,-3.41,2.36,1.83 (inactive),-1.06,-0.638,-2 (inactive)

# From PubChem BioAssay
